Assay outcomes: PubChem BioAssay, several laboratories
Compounds with a hit are over-represented: about 4.3% of the library has one in this group of screens.
FAS TE block: FAS thioesterase domain inhibitors, primary screen, biochemical, fluorescence intensity, uHTS; Fatty acid synthase (Homo sapiens), P49327; recombinant FAS-TE, OMFH fluorogenic substrate, fluorescence endpoint; inhibition, % at 15 µM; actives 0.67% (n = 360,000);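 active means compounds whose normalised, plate-corrected inhibition of enzyme fluorescence in the single-dose primary screen is 50% or more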;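 further: 0% = DMSO with enzyme and 100% = substrate without enzyme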
NadD inh: inhibitors of S. aureus NadD, primary screen, biochemical, colorimetric, uHTS; purified NadD enzyme, colorimetric absorbance read-out; inhibition, % at 20 µM; AID 602399, 2012; actives 0.78% (n = 360,000); Nicotinate-nucleotide adenylyltransferase NadD (Staphylococcus aureus N315); in the data active means inhibition above about 26%
rCAG RNA binder: binders of r(CAG) RNA repeats, primary screen, biochemical, fluorescence; AID 651821, 2012; inhibition, % at 3 µM; actives 1.3% (n = 370,000); r(CAG) RNA repeat, TO-PRO-1 dye displacement fluorescence;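 active means inhibition above the plate cutoff, the mean of all test compounds on that plate plus 3 SD, cut at about 35% in these data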;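 further: 0% = DMSO alone and 100% = 100 µM mitoxantrone as full dye displacement; higher means more dye released from RNA so lower well fluorescence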
NR3A LBD binder: binders of NR3A ligand-binding domain, primary screen, biophysical, differential scanning fluorimetry, uHTS; Glutamate receptor ionotropic, NMDA 3A (GRIN3A) ligand-binding domain; NR3A LBD differential scanning fluorimetry, Tm shift; 0% = protein alone, 100% = glycine-bound protein; Tm shift relative to glycine control, % at 25 µM; actives 2.5% (n = 340,000);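 active means melting temperature shift of at least 10% of the positive control shift, at one fixed dose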
Numbers without * were called inactive; . = no result given.

SMILES	FAS TE block	NadD inh	rCAG RNA binder	NR3A LBD binder
O=S(=O)(c1ccc(SCCOc2ccc(F)cc2)nc1)N1CCCC1	35	-5	0	14*
Cc1cnc(NC(=O)Nc2ccc(Cl)cc2)s1	8	0	29	26*
O=[N+]([O-])c1ccc(NN=Cc2cc(Br)ccc2O)nc1	46	2	9	31*
CC(=O)Nc1ccc(NC(=O)c2cc(=O)c3cc(C)c(C)cc3o2)cc1	-7	1	-2	12*
CCCN(CC(=O)Nc1cccc(Br)c1)CC(=O)Nc1ccc(F)c(F)c1F	41	-4	2	22*
O=C(CSc1nnc(-c2ccccc2)n1-c1ccccc1)NN=Cc1ccc(-c2ccccc2)cc1	.	.	7	.
CCn1c(=Nc2ccc(N3CCOCC3)cc2)ccc2ccccc21	-3	-4	0	14*
CCOc1ccccc1NC(=S)N1CCN(c2ccc(O)cc2)CC1	-7	-8	5	7
CCn1ncc(/C=N\NC(=O)c2ccc3c(c2)c(C)c(C)n3Cc2ccccc2)c1C	9	11	19	-5
CN(CC(=O)OCC(=O)Nc1ccccc1)S(=O)(=O)c1ccc(Cl)cc1	4	-3	-1	18*
CS(=O)(=O)N(CCc1ccccc1)CC(=O)NCc1ccccc1	2	-6	-6	36*
CCOC(=O)N1CCN(C(=O)C[C@H]2C[C@@]3(C(=O)OC)C(=C[C@H](C4CCCC4)O[C@@H]3C)N(Cc3ccco3)C2=O)CC1	.	.	1	.
Nc1ncnc2c1ncn2[C@@H]1O[C@H](CNC(=O)[C@@H]2CCN2)[C@@H](O)[C@H]1O	-7	1	4	15*
CC1=NN(c2nc(-c3ccc(C)cc3)cs2)C(=O)C1N=Nc1ccc2ccccc2c1 (centres undefined)	32	44*	8	-1
c1nc2nc3c(c(N4CCCC4)n2n1)CCCC3	.	.	2	.
O=C(C[n+]1ccc(-c2nnc3n2CCC3)cc1)c1ccc(Cl)c(Cl)c1	-6	0	3	13*
CCOC(=O)c1ccc(NC(=O)Oc2ccccc2)cc1	0	-3	1	34*
Nn1c(SCC(=O)Nc2ccc(OCc3ccccc3)cc2)nnc1-c1cc(-c2ccc(Cl)cc2)n[nH]1	.	.	9	.
C#CCOCCOCCOCCNc1nc(N2CCN(C(=O)CCCCCCCCCCNC(=O)[C@H](CCCCN)n3cc(C)nn3)CC2)nc(N2CCN(C(=O)CCCCCCCCCCNC(=O)[C@H](CCCN=C(N)N)n3cc(C[C@@H](C)CC)nn3)CC2)n1	.	.	.	-8
CCn1cc(CCC(=O)Nc2ccc(Oc3cccnc3)cc2)c2ccccc21	.	.	4	.
COc1ccc(-c2c(C)cc3oc(=O)cc(-c4ccccc4)c3c2C)cc1	24	5	6	15*
N#CC1=C(N)Oc2c(O)cc3ccccc3c2C1c1ccsc1 (centres undefined)	31	11	25	12*
Cc1ccccc1NCC(=O)N/N=C/c1ccc([N+](=O)[O-])cc1	8	-2	2	-3
O=C1NC(Cc2ccccc2)c2nc3cc(F)ccc3c(=O)n2-c2ccc(Cl)cc21 (centres undefined)	.	.	0	.
OC[C@@H]1CC[C@@H]2O[C@H](CCc3ccc(-c4ccc(F)cc4)cc3)[C@H](n3cc(C4CC4)nn3)C[C@@H]2O1	.	.	6	.
SMILES	FAS TE block	NadD inh	rCAG RNA binder	NR3A LBD binder
Cc1ccc(S(=O)(=O)Nc2ccc(NC(=O)Nc3ccc(F)cc3F)cc2)cc1	13	-3	4	29*
CC(=O)Nc1ccc(S(=O)(=O)Nc2ccc(S(=O)(=O)N3CCCC3)cc2)cc1	-6	-3	3	-34
C=CCN1C(=O)[C@H](CC(=O)N2CCSCC2)[C@@]2(C(=O)OCC)CCCC=C12	.	.	1	.
O=S(=O)(O)c1ccc(O)c2cc(Nc3ccccc3)ccc12	24	68*	97*	-8
Cc1ccc(CSc2ccc(S(=O)(=O)N3CCOCC3)cn2)cc1	5	-7	2	2
CNc1nc(Cl)c(SC)c(NCc2cccc(OC)c2)n1	14	-7	5	17*
Cc1ccc2c(c1)N(C(=O)CCC(=O)N1CCOCC1)CCO2	-3	-4	1	0
COc1ccc(C(=O)CSc2nnc(-c3ccccc3)n2-c2ccc(Cl)cc2)cc1	.	.	8	.
COC(=O)c1ccc(N/N=C/c2cc([N+](=O)[O-])cc(OC)c2O)cc1	6	7	19	30*
Cc1cccc(NC(=O)c2ccc(N3CCOCC3)c([N+](=O)[O-])c2)n1	0	-5	-3	-1
CS(=O)(=O)c1ccc2nc(NC(=O)Nc3ccccc3F)sc2c1	-4	4	9	3
COc1ccccc1Cn1c(/C=C/c2ccccc2)nc2ccccc21	29	9	1	11*
O=[N+]([O-])c1ccc(N=NNc2ccccc2)cc1	16	-2	.	-8
COc1ccc(CNC(=O)CN(CCC(C)C)S(=O)(=O)c2ccc3c(c2)OCCO3)cc1	9	-10	0	154*
CCOc1ccc(/C=N/NC(=O)c2nnn(-c3nonc3N)c2-c2cccs2)cc1	6	-3	4	13*
CC1C(=O)C(C)C(c2cc(Br)ccc2O)NC1c1cc(Br)ccc1O (centres undefined)	36	14	9	32*
O=C(Nc1ccccc1)Nc1ccc(F)c([N+](=O)[O-])c1	48	-5	4	26*
N#CCC[C@H]1CC[C@]2(CCCN(Cc3ccccc3)C2)O1	.	.	1	.
Cc1cccc(-c2nnc(SCc3cccc4ccccc34)n2-c2ccc(Cl)cc2)c1	.	.	8	.
COc1ccc(C(=O)N/N=C/c2ccccc2OC(=O)c2ccccc2)cc1	15	-2	0	1
CC1(c2nnnn2Cc2ccccc2)CCSCC(=O)N1Cc1cccs1 (centres undefined)	.	.	2	.
Cc1cccnc1Nc1nc(-c2ccc(O)cc2)cs1	2	4	10	30*
COc1ccc(CN2C[C@H](COCc3ccccc3)Oc3cccc(F)c3S2(=O)=O)cc1	.	.	5	.
NC(=NCc1ccco1)NC(=O)c1ccc(Cl)cc1	-1	-1	2	-7
O=[N+]([O-])/C=C/c1cc2ccccc2[nH]1	-5	-4	3	18*
SMILES	FAS TE block	NadD inh	rCAG RNA binder	NR3A LBD binder
O=C(OC12CCCN(C1)/C(=C/c1ccccc1)C2)c1cccc(F)c1 (centres undefined)	.	.	-1	.
O=C1C[C@@H](O)[C@H](O)c2cccc(O)c21	.	.	5	.
O=C(Cn1cnc2c(NCc3ccccc3)ncnc21)NCCCc1ccccc1	-7	-2	4	17*
O=C(Nc1cccc(F)c1)c1ccccc1	-4	4	-1	-30
O=C(Nc1ccc(-c2noc(-c3cccs3)n2)cc1)c1cccnc1	13	-1	14	28*
Cc1ccc(C)c(NC(=O)C(OC(=O)c2cc[n+]([O-])cc2)c2ccccc2)c1 (centres undefined)	-1	4	-2	2
CC1CCN(S(=O)(=O)c2ccc(NC(=O)Cn3nnc(-c4ccccc4)n3)cc2)CC1	3	7	33	11*
